Reference: the supplement of paper PMC10849652
The full data set covers some 7,900 targets. This sample favours those with a hit. About 0.6% of all pairs of compound and target were hits. Values without a mark were called inactive.

Tests used:
Assay in all cases: log2 fold change, soluble protein after heating vs DMSO (PISA); higher = thermal stabilisation; K562 cells, 10 uM, 30 min; active = over 0.2 and 3.5 SD of the protein, either way, in both replicates (recomputed)
[1] = compound: C1COCCN1CCN2C3=CC=CC=C3N=C2NC(=O)C4=CC(=CC=C4)[N+](=O)[O-] [IRAK-1-4 Inhibitor I]
In short: (§1)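 K562 cells at 2×10^6 cells/mL were treated with 10 μM compound for 30 min. Aliquots were heated for 3 min across 48°C-58°C, pooled, and extracted in PBS with 0.5% NP-40 at 4°C; soluble protein was the supernatant after 21,000xg for 90 min. Soluble protein was quantified by TMTpro 16plex LC-MS/MS with channel sums equalised, and reported as log2 fold change in thermal stability against DMSO controls, with values from duplicates.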

[2] = compound: C=CC(=O)N1CCC[C@@H](n2nc(-c3ccc(Oc4ccccc4)cc3)c3c(N)ncnc32)C1 [ibrutinib]
In short: as §1

[3] = compound: CC(=O)c1cnc2ccc(-c3cc(Cl)c(O)c(Cl)c3)nc2c1N[C@H]1CC[C@H](CN(C)C)CC1
In short: as §1

[4] = compound: CC(C)(C)Cn1c(N)nc2ccc(-c3[nH]c(C(C)(C)C)nc3-c3ccc(F)cc3)nc21 [ralimetinib]
In short: as §1

[5] = compound: CC(C)(O)CC(=O)NCCn1ccc2ncnc(Nc3ccc(Oc4cccc(C(F)(F)F)c4)c(Cl)c3)c21
In short: as §1

[6] = compound: CC(C)C1=C2N=C(C=C(N2N=C1)NCC3=CC=CC=C3)NCCCCCCN
In short: as §1

[7] = compound: CC(C)C[C@@H](C=O)NC(=O)[C@H](CC(C)C)NC(=O)[C@H](CC(C)C)NC(=O)OCc1ccccc1
In short: as §1

[8] = compound: CC(C)N(C[C@H]1O[C@@H](n2cnc3c(N)ncnc32)[C@H](O)[C@@H]1O)[C@H]1C[C@@H](CCc2nc3cc(C(C)(C)C)ccc3[nH]2)C1 [pinometostat]
In short: as §1

[9] = compound: CC1=C(C(CC(=O)N1)C2=CC=C(C=C2)C(F)(F)F)C(=O)NC3=C(C=C4C(=C3)C=NN4)F
In short: as §1

[10] = compound: CC1=C(C2=C(C=C1)C(=O)C3=CC=CC=C3N2CCCN)C
In short: as §1

[11] = compound: CC1=C(C=C(C=C1)NC(=O)C2=CC(=CC=C2)C(C)(C)C#N)NC3=CC4=C(C=C3)N=CN(C4=O)C
In short: as §1

[12] = compound: CC1=C(C=C(C=C1)NC(=O)C2=CC(=CC=C2)N(C)C)NC(=O)C3=CC=C(C=C3)O
In short: as §1

[13] = compound: CC1=CC=C(C=C1)SC2=C3C=C(SC3=CN=C2)C(=O)N
In short: as §1

[14] = compound: CC1=NC(=CC=C1)C2=C(N=C(N2)C(C)(C)C)C3=CC4=NC=CN=C4C=C3
In short: as §1

[15] = compound: CCCCN(Cc1ccc(C(=O)NO)cc1)C(=O)Nc1ccccc1 [Nexturastat A]
In short: as §1

[16] = compound: CCCS(=O)(=O)Nc1ccc(F)c(C(=O)c2c[nH]c3ncc(-c4ccc(Cl)cc4)cc23)c1F [vemurafenib]
In short: as §1

[17] = compound: CCCS(=O)(=O)Nc1ccc(F)c(C(=O)c2c[nH]c3ncc(Cl)cc23)c1F
In short: as §1

[18] = compound: CCCc1cc(C)[nH]c(=O)c1CNC(=O)c1cc(-c2ccnc(N3CCN(C)CC3)c2)cc2c1cnn2C(C)C
In short: as §1

[19] = compound: CCN(CC)Cc1ccc2cc(COC(=O)Nc3ccc(C(=O)NO)cc3)ccc2c1 [givinostat]
In short: as §1

[20] = compound: CCN(CCCOc1ccc2c(Nc3cc(CC(=O)Nc4cccc(F)c4)[nH]n3)ncnc2c1)CCOP(=O)(O)O [barasertib]
In short: as §1

UniProt Q8N6M0, sequence (Q8N6M0 whole entry, looked up): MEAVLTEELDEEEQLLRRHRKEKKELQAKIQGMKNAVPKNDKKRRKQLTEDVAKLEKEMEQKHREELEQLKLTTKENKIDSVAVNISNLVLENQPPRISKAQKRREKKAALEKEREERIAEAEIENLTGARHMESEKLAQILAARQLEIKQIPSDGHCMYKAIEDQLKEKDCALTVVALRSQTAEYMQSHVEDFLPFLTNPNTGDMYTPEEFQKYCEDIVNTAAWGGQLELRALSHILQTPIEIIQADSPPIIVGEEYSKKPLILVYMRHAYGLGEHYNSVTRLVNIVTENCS
UniProt Q8WX92, sequence (Q8WX92 whole entry, looked up): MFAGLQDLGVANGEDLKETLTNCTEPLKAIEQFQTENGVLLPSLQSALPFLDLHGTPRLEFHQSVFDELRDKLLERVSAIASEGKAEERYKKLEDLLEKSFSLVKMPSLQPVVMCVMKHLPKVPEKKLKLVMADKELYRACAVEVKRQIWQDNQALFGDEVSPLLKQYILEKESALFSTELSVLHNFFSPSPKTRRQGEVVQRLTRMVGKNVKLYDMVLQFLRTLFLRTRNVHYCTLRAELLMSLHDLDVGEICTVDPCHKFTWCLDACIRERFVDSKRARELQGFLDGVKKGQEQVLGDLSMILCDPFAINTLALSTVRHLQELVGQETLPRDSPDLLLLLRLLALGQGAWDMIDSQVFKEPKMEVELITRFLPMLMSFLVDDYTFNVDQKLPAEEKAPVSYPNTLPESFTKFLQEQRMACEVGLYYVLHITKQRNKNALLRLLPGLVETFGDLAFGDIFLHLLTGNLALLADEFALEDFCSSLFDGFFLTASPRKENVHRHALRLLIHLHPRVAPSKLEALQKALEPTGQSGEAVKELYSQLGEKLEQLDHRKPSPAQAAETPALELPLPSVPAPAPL
UniProt Q96MF7, sequence (Q96MF7 whole entry, looked up): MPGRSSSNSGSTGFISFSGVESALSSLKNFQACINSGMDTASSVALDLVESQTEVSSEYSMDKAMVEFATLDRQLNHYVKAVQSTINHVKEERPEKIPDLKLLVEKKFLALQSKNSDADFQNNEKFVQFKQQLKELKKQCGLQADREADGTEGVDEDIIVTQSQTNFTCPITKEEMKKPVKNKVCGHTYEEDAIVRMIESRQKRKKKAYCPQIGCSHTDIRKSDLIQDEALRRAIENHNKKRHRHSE
UniProt Q08J23, sequence (Q08J23 whole entry, looked up): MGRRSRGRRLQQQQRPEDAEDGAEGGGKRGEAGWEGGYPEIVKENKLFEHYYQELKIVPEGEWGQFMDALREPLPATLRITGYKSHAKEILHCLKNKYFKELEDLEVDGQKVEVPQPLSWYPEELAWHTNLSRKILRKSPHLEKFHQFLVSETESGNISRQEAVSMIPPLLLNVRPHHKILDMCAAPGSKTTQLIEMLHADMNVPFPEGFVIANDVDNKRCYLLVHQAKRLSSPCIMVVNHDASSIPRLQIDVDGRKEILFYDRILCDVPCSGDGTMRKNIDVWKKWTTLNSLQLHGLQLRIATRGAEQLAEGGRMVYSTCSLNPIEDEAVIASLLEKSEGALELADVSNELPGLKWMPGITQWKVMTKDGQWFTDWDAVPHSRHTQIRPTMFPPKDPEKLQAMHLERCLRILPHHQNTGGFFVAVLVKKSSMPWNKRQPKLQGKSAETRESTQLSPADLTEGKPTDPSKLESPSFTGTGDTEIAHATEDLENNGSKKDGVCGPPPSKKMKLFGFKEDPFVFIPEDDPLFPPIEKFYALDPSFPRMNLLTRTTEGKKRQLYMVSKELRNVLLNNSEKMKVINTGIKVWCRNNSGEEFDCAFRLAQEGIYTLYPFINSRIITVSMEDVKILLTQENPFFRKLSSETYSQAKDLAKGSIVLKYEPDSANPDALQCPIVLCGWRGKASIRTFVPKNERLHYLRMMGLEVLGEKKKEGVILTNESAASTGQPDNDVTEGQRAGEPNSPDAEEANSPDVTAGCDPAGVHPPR
UniProt Q9Y2I1, sequence (Q9Y2I1 whole entry, looked up): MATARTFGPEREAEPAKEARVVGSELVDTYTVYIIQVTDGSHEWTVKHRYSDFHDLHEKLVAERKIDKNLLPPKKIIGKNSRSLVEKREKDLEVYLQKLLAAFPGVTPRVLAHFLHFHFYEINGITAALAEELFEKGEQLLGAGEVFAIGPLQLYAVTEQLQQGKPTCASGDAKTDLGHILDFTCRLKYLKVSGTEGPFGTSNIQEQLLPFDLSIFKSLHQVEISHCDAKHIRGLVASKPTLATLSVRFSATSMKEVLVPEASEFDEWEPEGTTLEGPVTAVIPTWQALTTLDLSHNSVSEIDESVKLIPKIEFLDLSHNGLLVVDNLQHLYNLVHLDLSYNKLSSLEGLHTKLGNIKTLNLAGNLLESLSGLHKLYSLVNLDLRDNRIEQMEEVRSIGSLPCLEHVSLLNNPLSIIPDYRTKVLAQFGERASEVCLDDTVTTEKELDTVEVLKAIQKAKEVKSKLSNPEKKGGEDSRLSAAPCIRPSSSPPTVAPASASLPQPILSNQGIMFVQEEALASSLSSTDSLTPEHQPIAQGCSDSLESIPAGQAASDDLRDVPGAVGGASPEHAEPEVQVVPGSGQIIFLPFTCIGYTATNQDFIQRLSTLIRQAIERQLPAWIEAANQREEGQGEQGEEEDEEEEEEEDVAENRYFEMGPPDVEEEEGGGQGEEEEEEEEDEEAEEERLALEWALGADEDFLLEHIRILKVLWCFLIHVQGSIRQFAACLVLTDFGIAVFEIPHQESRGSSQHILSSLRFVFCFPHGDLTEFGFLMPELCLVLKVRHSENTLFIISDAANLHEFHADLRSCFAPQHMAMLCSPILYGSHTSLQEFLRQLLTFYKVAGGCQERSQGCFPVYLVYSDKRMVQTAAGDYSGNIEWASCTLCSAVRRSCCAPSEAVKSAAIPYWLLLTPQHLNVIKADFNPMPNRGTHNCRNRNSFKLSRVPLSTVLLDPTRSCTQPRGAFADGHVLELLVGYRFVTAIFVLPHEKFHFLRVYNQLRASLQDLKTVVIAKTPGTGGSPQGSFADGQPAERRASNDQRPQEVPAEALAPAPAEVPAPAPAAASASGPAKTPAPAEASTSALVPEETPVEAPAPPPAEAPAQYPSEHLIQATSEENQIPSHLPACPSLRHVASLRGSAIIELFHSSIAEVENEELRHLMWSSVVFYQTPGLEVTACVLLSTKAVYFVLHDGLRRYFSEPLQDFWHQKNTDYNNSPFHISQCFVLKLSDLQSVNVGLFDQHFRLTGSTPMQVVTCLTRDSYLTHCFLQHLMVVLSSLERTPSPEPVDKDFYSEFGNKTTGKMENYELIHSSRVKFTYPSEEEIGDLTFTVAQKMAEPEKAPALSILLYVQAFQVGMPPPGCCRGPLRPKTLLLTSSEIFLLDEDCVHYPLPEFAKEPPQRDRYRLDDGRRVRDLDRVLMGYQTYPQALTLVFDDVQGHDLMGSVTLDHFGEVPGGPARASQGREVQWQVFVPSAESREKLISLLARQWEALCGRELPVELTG
UniProt Q9BRA0, sequence (Q9BRA0 whole entry, looked up): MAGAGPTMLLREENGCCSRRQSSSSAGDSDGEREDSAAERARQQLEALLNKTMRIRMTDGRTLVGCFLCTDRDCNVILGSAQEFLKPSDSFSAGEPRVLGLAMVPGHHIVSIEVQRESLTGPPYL
UniProt O60934, sequence (O60934 whole entry, looked up): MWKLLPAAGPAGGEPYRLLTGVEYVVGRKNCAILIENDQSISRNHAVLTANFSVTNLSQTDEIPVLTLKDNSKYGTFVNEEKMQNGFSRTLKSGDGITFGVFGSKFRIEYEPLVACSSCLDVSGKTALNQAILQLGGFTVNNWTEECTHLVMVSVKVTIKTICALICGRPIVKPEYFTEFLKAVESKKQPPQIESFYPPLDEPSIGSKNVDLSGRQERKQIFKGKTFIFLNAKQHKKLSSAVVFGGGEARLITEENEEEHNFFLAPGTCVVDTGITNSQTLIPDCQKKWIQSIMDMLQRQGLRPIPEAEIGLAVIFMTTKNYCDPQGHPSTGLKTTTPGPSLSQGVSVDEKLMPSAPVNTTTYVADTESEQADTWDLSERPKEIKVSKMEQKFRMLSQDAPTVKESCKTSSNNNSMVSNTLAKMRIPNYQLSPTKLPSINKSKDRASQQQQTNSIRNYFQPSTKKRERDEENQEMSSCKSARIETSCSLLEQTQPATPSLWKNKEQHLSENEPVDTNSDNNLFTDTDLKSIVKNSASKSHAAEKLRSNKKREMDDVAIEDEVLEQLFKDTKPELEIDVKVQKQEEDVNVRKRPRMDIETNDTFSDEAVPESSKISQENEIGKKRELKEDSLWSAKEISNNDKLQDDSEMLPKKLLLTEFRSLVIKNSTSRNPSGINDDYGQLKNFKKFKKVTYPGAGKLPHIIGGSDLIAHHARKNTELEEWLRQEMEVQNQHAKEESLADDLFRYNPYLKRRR
UniProt O95169, sequence (O95169 whole entry, looked up): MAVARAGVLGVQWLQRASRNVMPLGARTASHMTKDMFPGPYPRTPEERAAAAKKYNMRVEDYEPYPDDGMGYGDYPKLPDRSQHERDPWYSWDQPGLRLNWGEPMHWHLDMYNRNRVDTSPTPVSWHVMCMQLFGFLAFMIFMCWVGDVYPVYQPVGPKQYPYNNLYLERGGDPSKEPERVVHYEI
UniProt Q16795, sequence (Q16795 whole entry, looked up): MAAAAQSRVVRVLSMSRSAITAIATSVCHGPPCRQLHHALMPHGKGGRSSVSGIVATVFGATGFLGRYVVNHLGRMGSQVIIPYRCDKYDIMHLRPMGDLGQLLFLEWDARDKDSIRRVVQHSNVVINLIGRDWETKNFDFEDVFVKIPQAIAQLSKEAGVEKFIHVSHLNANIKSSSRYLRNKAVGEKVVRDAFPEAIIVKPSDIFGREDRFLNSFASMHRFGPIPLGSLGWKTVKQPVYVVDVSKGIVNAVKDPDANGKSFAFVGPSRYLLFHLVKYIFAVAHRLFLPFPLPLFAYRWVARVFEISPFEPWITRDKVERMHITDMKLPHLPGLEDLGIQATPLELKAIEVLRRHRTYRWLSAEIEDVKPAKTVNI

Row | Target | log2 fold change [1] | log2 fold change [2] | log2 fold change [3] | log2 fold change [4] | log2 fold change [5] | log2 fold change [6] | log2 fold change [7] | log2 fold change [8] | log2 fold change [9] | log2 fold change [10] | log2 fold change [11] | log2 fold change [12] | log2 fold change [13] | log2 fold change [14] | log2 fold change [15] | log2 fold change [16] | log2 fold change [17] | log2 fold change [18] | log2 fold change [19] | log2 fold change [20]
1 | NCOA7 (UniProt Q8NI08) | 0.017 | -0.056 | -0.075 | 0.052 | -0.005 | -0.088 | 0.072 | 0.019 | -0.033 | -0.009 | 0.068 | -0.045 | 0.015 | 0.016 | 0.012 | 0.008 | -0.005 | 0.024 | 0.045 | 0.009
2 | NELFB isoform 2 (UniProt Q8WX92) | -0.03 | -0.045 | -0.144 | -0.067 | -0.154 | -0.112 | 0.001 | 0.022 | 0.017 | 0.042 | -0.026 | -0.062 | 0.035 | 0.05 | -0.032 | 0.06 | 0.08 | -0.007 | 0.069 | 0.046
3 | MRPS2 (UniProt Q9Y399) | -0.043 | 0.109 | -0.011 | -0.02 | -0.035 | -0.03 | 0.08 | 0.002 | 0.002 | -0.079 | 0.075 | -0.049 | -0.018 | 0.029 | 0.049 | 0.126 | 0.041 | -0.084 | -0.044 | -0.031
4 | NISCH (UniProt Q9Y2I1) | 0.053 | 0 | -0.037 | 0.02 | 0.007 | -0.429 | 0.028 | 0.047 | 0.018 | 0.004 | 0.009 | -0.07 | -0.054 | -0.018 | 0.094 | 0.055 | 0.116 | -0.077 | 0.032 | 0.075
5 | NDUFB8 (UniProt O95169) | 0.001 | -0.01 | -0.004 | -0.063 | -0.36 (active) | -0.042 | 0.059 | 0.003 | 0.081 | 0.103 | 0.01 | -0.068 | 0.023 | 0.024 | 0.045 | 0.099 | -0.04 | -0.025 | -0.048 | 0.023
6 | NSMCE2 (UniProt Q96MF7) | -0.023 | -0.171 | -0.107 | 0.176 | 0.051 | 0.122 | -0.083 | -0.001 | -0.056 | -0.122 | 0.019 | -0.052 | 0.006 | 0.056 | 0.064 | -0.007 | 0.021 | 0.018 | -0.076 | 0.078
7 | OSBP (UniProt P22059) | 0 | -0.067 | -0.029 | -0.009 | -0.076 | 0.091 | 0.017 | -0.002 | -0.052 | 0.024 | 0.098 | -0.011 | -0.028 | 0.022 | -0.073 | 0.015 | 0.027 | -0.003 | -0.052 | -0.001
8 | OXA1L (UniProt Q15070) | 0.05 | 0.011 | 0.03 | -0.037 | 0.006 | -0.209 | -0.004 | 0 | 0.016 | -0.018 | -0.013 | 0.01 | 0.02 | 0.01 | -0.021 | 0.022 | -0.013 | -0.049 | 0.003 | -0.012
9 | NAA38 isoform 2 (UniProt Q9BRA0) | 0.047 | -0.021 | -0.034 | 0.02 | -0.095 | -0.397 (active) | -0.001 | 0.035 | 0.051 | -0.01 | 0.018 | 0.041 | 0.018 | -0.044 | 0.052 | 0.094 | 0.042 | -0.129 | 0.066 | -0.025
10 | OTUD6B (UniProt Q8N6M0) | -0.046 | -0.017 | -0.02 | 0.036 | -0.049 | -0.269 (active) | 0.029 | 0.053 | 0.078 | -0.015 | 0.045 | -0.002 | 0.124 | 0.007 | 0.044 | 0.035 | 0.14 | 0.084 | -0.02 | 0.096
11 | NMD3 (UniProt Q96D46) | 0.001 | -0.046 | 0.017 | -0.049 | -0.104 | -0.069 | -0.141 | -0.026 | -0.064 | -0.392 (active) | 0.03 | -0.061 | -0.009 | 0.067 | -0.079 | 0.077 | 0.03 | -0.004 | -0.024 | 0.015
12 | NBN (UniProt O60934) | -0.009 | -0.008 | -0.147 | -0.028 | -0.062 | -0.025 | 0.007 | 0.009 | -0.029 | -0.02 | 0.017 | -0.008 | -0.01 | 0.014 | -0.03 | 0.081 | 0.047 | 0.04 | 0.054 | 0.022
13 | NSUN2 (UniProt Q08J23) | -0.02 | -0.029 | -0.165 | 0.062 | -0.008 | -0.314 (active) | 0.026 | 0.058 | 0.008 | -0.075 | -0.042 | 0.013 | -0.021 | -0.009 | 0.037 | 0.016 | 0.061 | 0.019 | -0.204 | 0.037
14 | NDUFA9 (UniProt Q16795) | 0.003 | -0.036 | -0.037 | -0.011 | -0.211 | -0.101 | 0 | -0.006 | -0.01 | 0.086 | 0.023 | -0.036 | 0.019 | 0.04 | -0.095 | 0.009 | 0.039 | -0.044 | 0.041 | 0.026
15 | NUP205 (UniProt Q92621) | -0.035 | -0.038 | -0.1 | -0.027 | 0.032 | -0.167 | -0.058 | 0 | -0.005 | 0.018 | 0.009 | 0.018 | 0.002 | 0.075 | 0.151 | 0.059 | 0.084 | -0.016 | 0.076 | 0.044
16 | PACS1 (UniProt Q6VY07) | -0.002 | -0.016 | -0.297 (active) | -0.024 | -0.014 | -0.011 | 0 | -0.029 | -0.098 | -0.007 | -0.001 | -0.031 | -0.021 | 0.087 | 0.023 | 0.021 | 0.023 | 0.092 | 0.004 | 0.039
